Test results: PubChem BioAssay AID588689 (Southern Research Specialized Biocontainment Screening …, 2011)
Hit rate of the full screen: of about 340,000 compounds, about 1,000 (0.29%) were called active. No stated cut-off is given here; in the data, inconclusive means inhibition above about 29% without an active follow-up result; inactive means below that. These entries were drawn from the full list. Entries with a potency or affinity are not part of this list.

Target: Genome polyprotein (Dengue virus type 2 (strain 16681-PDK53)) (UniProt P29991)
Test: flavivirus cap methylation enzyme inhibition – biochemical, confirmation dose response, primary screen (AID 588689)
Settings: Dengue-2 NS5 methyltransferase capping enzyme assay, at 25 µM, stronger effect = higher value
[1] = measured here: pilot screen replicate inhibition

Structure (SMILES)	inhibition	inhibition [1]
CC(C)(C)[C@@H]1C=C(C(=O)O)[C@H](c2ccc(Cl)cc2)N1S(=O)(=O)c1ccccc1	-3.97% (inactive)	-4.61%
Cn1c(SCC(=O)Nc2ccccc2)nc2c([nH]c3ccccc32)c1=O	-11.1% (inactive)	
Nc1ccn([C@@H]2O[C@H](CNC(=O)[C@@H](Cc3cccnc3)NC=O)[C@@H](O)[C@H]2O)c(=O)n1	-7.38% (inactive)	
Cc1cc2nc(C)c3c(n2n1)CCC3	-6.57% (inactive)	
Nn1c(COc2ccccc2F)nnc1SCC(=O)NC1CCCC1	-8.38% (inactive)	
O=C1c2ccccc2NC(c2ccc(-c3ccc(F)cc3)o2)N1O (centres undefined)	13.4% (inactive)	
CCOC(=O)c1cc(-c2ccc(/C=N\n3cnnc3)o2)ccc1Cl	-3.91% (inactive)	
O=C(O)c1ccccc1-c1ccc(/C=C2\SC(=O)N(c3ccccc3)C2=O)o1	25.1% (inactive)	
CC1=NN(c2ccc(C)cc2)C(=O)/C1=C/c1ccc(-c2cc([N+](=O)[O-])ccc2O)o1	21.8% (inactive)	
CC1=NN(c2ccc(Cl)c(C(=O)O)c2)C(=O)C1	10.9% (inactive)	
CCCOC(=O)c1cc(-c2ccc(/C=C3/C(=O)N(C)C(=O)C(C#N)=C3C)o2)ccc1Cl	-12.3% (inactive)	-8.18%
CN1C(=O)/C(=C/c2ccc(-c3ccccc3[N+](=O)[O-])o2)SC1=Nc1ccc(Cl)c(C(=O)O)c1	24.5% (inactive)	
Cc1c(C(=O)O)cccc1-c1ccc(/C=C2/NC(=O)N(c3ccccc3)C2=O)o1	-1.55% (inactive)	
Cc1ccc(CN2C(=O)N/C(=C/c3ccc(-c4ccc(C(=O)O)cc4)o3)C2=O)cc1	14.9% (inactive)	
O=C(Nc1ccccc1N1CCCCC1)c1cc(S(=O)(=O)N2CCOCC2)ccc1Cl	-0.73% (inactive)	
C#CC[N+](C)(C)CC#Cc1ccccc1	-1.48% (inactive)	
O=C1CC(c2ccccc2)CC(O)=C1C=NCc1ccc(Cl)c(Cl)c1 (centres undefined)	3.34% (inactive)	
CC1(C)CC(=O)C(C(N)=NC(=O)c2ccccc2)=C(O)C1	0% (inactive)	
CC(=O)c1c(C)[nH]c(C(=O)OCC(=O)N2CCc3ccccc32)c1C	-4.77% (inactive)	
CCCCc1cc(=O)oc2cc(OCC(=O)N3CCc4ccccc43)ccc12	-4.8% (inactive)	
CCc1ccc(N2C(=O)CC(Cn3nc(C)cc3C)C2=O)cc1 (centres undefined)	-5.48% (inactive)	
CN(C)S(=O)(=O)c1cccc(NC(=O)/C=C/c2ccc(S(=O)(=O)N3CCOCC3)cc2)c1	-0.74% (inactive)	

Structure (SMILES)	inhibition	inhibition [1]
COC(=O)c1ccccc1-c1ccc(/C=C2\C(=O)N(c3ccccc3)N=C2c2ccccc2)o1	1.6% (inactive)	
CC1=NN(c2cccc(C(=O)O)c2)C(=O)/C1=C\C=C\c1ccco1	19.1% (inactive)	
CCOC(=O)c1ccc(N2N=C(C)/C(=C/C=C/c3ccco3)C2=O)cc1	10.2% (inactive)	
CC1=NN(c2ccc(C(=O)O)cc2)C(=O)/C1=C/c1ccc(-c2ccccc2F)o1	51.9% (inactive)	
O=C(c1ccccc1[N+](=O)[O-])N1CCCC(C(=O)N2CCCCCC2)C1 (centres undefined)	0% (inactive)	
CCCSc1nnc(NC(=O)c2nc(SC)ncc2Cl)s1	0% (inactive)	
CCc1ccc(NC(=O)c2nc(S(=O)(=O)Cc3ccccc3)ncc2Cl)cc1	-51.9% (inactive)	
C=CCSc1nnc(NC(=O)c2nc(SCC)ncc2Cl)s1	-6.43% (inactive)	
O=C(Nc1ccc(F)cc1)c1nc(S(=O)(=O)Cc2ccccc2)ncc1Cl	-51.9% (inactive)	
COc1ccc([N+](=O)[O-])cc1NC(=O)CCN1CCOCC1	-1.96% (inactive)	
COc1ccc(N(CC(=O)N/N=C/c2ccc(-c3ccc([N+](=O)[O-])cc3)o2)S(=O)(=O)c2ccc(C)cc2)cc1Cl	-4.14% (inactive)	
O=C(c1ccc(N2C(=O)c3ccccc3C2=O)cc1)N1CCN(S(=O)(=O)c2ccccc2F)CC1	-0.55% (inactive)	
O=C(CCC(=O)Nc1cccc(Cl)c1)N/N=C/c1cc([N+](=O)[O-])ccc1O	-2.94% (inactive)	
CN1CCCC(OC(=O)c2ccc(C(C)(C)C)cc2)C1 (centres undefined)	-4.27% (inactive)	
CCOC(=O)C1C(=O)CC(C)(O)C(C(=O)OCC)C1c1cccc(OC)c1 (centres undefined)	-3.38% (inactive)	
CCNCc1cc(OCC)c(OCC(=O)NCCc2ccccc2)cc1Cl	-2.77% (inactive)	
CCCn1c(N)c(C(=O)CSc2nc3ncc(Cl)cc3[nH]2)c(=O)[nH]c1=O	-2.94% (inactive)	
COc1ccc([C@@H]2CC=C(C(=O)O)[C@H](c3cccc(Cl)c3)N2S(=O)(=O)c2ccc(Cl)cc2)cc1	16% (inactive)	
Cc1ccc(S(=O)(=O)N2[C@@H](c3ccccc3)C(C(=O)O)=CC[C@H]2c2ccc(C(C)C)cc2)cc1	21.6% (inactive)	
Cc1ccc(S(=O)(=O)N2[C@@H](c3ccc(Cl)cc3)C(C(=O)O)=CC[C@H]2c2cccc(Cl)c2)cc1	22.7% (inactive)	
Cc1ccc(S(=O)(=O)N2[C@@H](c3cccc(Cl)c3)C(C(=O)O)=CC[C@H]2c2ccc(Cl)cc2)cc1	20.7% (inactive)	
Cc1ccc(S(=O)(=O)N2[C@@H](c3ccc(Cl)cc3)C(C(=O)O)=CC[C@H]2c2ccc(C(C)C)cc2)cc1	25.9% (inactive)	

Structure (SMILES)	inhibition	inhibition [1]
Cc1ccc(S(=O)(=O)N2[C@@H](c3ccccc3)C(C(=O)O)=CC[C@H]2c2cccc(Cl)c2)cc1	-2.4% (inactive)	
Cc1ccc([C@H]2C(C(=O)O)=CC[C@@H](c3cccc(Cl)c3)N2S(=O)(=O)c2ccc(C)cc2)cc1	16.6% (inactive)	2.77%
Cc1ccc(S(=O)(=O)N2[C@@H](c3cccc(Cl)c3)C(C(=O)O)=CC[C@H]2c2cccc(C)c2)cc1	20.8% (inactive)	
O=C(NCCCN1CCCC1=O)c1cccc(N2CCCC2=O)c1	-1.47% (inactive)	
CN(C)S(=O)(=O)c1ccc(C(=O)OCC(=O)c2ccc(OC(F)F)cc2OC(F)F)cc1	2.08% (inactive)	
CCCN1CCN(C(=O)c2ccc(CS(=O)c3ccc(F)cc3)o2)CC1 (centres undefined)	-6.18% (inactive)	
O=S(=O)(NCc1cccc(C(F)(F)F)c1)NCc1ccccc1F	-7.25% (inactive)	
CCn1c(SCc2nc3ccccc3c(=O)[nH]2)nnc1-c1ccncc1	3.13% (inactive)	-0.31%
CCCCn1c(N)c(N(CCOC)C(=O)CCc2ccc(OC)cc2)c(=O)[nH]c1=O	-2.18% (inactive)	
Cc1ccc(Cc2nc(-c3ccncc3)no2)cc1	-1.78% (inactive)	
CCN(CC)Cc1cc(C(C)=O)ccc1O	-1.36% (inactive)	
CN(C)Cc1cc(O)c(CN(C)C)cc1O	24.7% (inactive)	
Nc1nc(N)c(N=Nc2ccc(C(=O)O)cc2)c(N)n1	0.65% (inactive)	
COc1ccc(N=Nc2ccc(N)nc2N)cc1	1.3% (inactive)	
COc1cc2cc(CCCOC(=O)c3ccc(Br)cc3)oc(=O)c2cc1OC	8.18% (inactive)	
COc1cc(C(CC(=O)Nc2ccc(C)cn2)N2Cc3ccccc3C2=O)cc(OC)c1OC (centres undefined)	-5.88% (inactive)	
Cc1ccc(C(=O)C(C)OC(=O)C2CCN(c3ccc(C(F)(F)F)cn3)CC2)cc1 (centres undefined)	-0.72% (inactive)	
CNC(=O)C1CC(=O)N(CCc2ccc(C)cc2)C1 (centres undefined)	-3.31% (inactive)	
Cc1noc(C(=O)Nc2ccccc2C(F)(F)F)c1Cl	-9.68% (inactive)	
COc1ccc(/C=C2/SC(=S)N(n3c(C)ccc3C)C2=O)cc1	-3.19% (inactive)	
O=C(Cc1ccccc1)NN1C(=O)/C(=C/c2ccc(C(=O)O)cc2)SC1=S	27% (inactive)	
O=C(O)c1ccc(/C=C2\SC(=S)N(NC(=O)c3ccccc3)C2=O)cc1	8.49% (inactive)	

Structure (SMILES)	inhibition	inhibition [1]
COc1ccc(/C=C2/SC(=S)N(NS(=O)(=O)c3ccccc3)C2=O)cc1	21.2% (inactive)	
O=C1/C(=C/c2ccc(O)c(O)c2)SC(=S)N1Nc1ccccc1	-21.8% (inactive)	
CC(=O)NN1C(=O)/C(=C\c2ccc(C)cc2)SC1=S	-6.43% (inactive)	
Cc1ccc(S(=O)(=O)NN2C(=O)/C(=C\c3ccc(Cl)cc3)SC2=S)cc1	-1.66% (inactive)	
CCN1CCCC(NC(=O)c2cc([N+](=O)[O-])ccc2OC)C1 (centres undefined)	-5.8% (inactive)	
O=C(CSc1ccccc1)N1CCCC(N2CCN(c3ccc(F)cc3)CC2)C1 (centres undefined)	1.77% (inactive)	
Nn1c(Cc2ccccc2F)nnc1SCC(=O)Nc1cccc(S(=O)(=O)NC2=NCCCCC2)c1	-0.76% (inactive)	
COc1ccc(CNS(=O)(=O)NCc2ccc(C)cc2)cc1OC	-10.9% (inactive)	
COCCNC(=O)C1CC2Cn3c(nc4cc5ccccc5cc43)C2N1C (centres undefined)	-1.6% (inactive)	
C=C(C)C(=O)NNc1ccccc1	0% (inactive)	
O=C(Cc1ccc(Cl)cc1)N/N=C/c1ccncc1	-1.47% (inactive)	
Cc1noc(C)c1COc1ccc(C(=O)OCC(=O)Nc2cccc(S(=O)(=O)N3CCOCC3)c2)cc1	0.96% (inactive)	
O=C(O)c1ccccc1/C=N/NC(=O)C1CCCC1	-8.46% (inactive)	
COc1cc(/C=C2/SC(=S)NC2=O)ccc1OS(=O)(=O)c1ccc(C)cc1	9.96% (inactive)	
CCOc1ccc(/C=C2\SC(=S)N(Nc3ccccc3)C2=O)cc1OC	8.01% (inactive)	
COc1ccc(OC)c(/C=C2\SC(=S)N(NS(=O)(=O)c3ccc(C)cc3)C2=O)c1	40.5% (inactive)	
COc1cc(/C=C2\SC(=S)N(CC(=O)O)C2=O)ccc1OS(=O)(=O)c1ccc(C)cc1	22.7% (inactive)	
COc1ccc(/C=C2/SC(=O)N(NS(=O)(=O)c3ccccc3)C2=S)cc1OC	15.7% (inactive)	
CCOc1ccc(/C=N/NS(=O)(=O)c2ccc(C)cc2)cc1OC	-1.16% (inactive)	
